From publication PMC5540273 (PLoS ONE, 2017)

Experiments:
Conditions in all cases: concentration: 1 μM, replicates: in singlicate; n = 1
ERK5 = tested on: T1, ERK5
T1 construct: gene MAPK7

ERK8 = tested on: T2, ERK8
T2 construct: gene MAPK15

ERN1 = tested on: ERN1
FAK = tested on: T3, FAK
T3 construct: gene PTK2

FER = tested on: FER
FES = tested on: FES
FGFR1 = tested on: FGFR1
FGFR2 = tested on: FGFR2
FGFR3 = tested on: FGFR3
FGFR4 = tested on: FGFR4
FGR = tested on: FGR
FLT1 = tested on: FLT1
FLT3-autoinhibited = tested on: FLT3-autoinhibited
FLT3 = tested on: FLT3
FLT4 = tested on: FLT4
FRK = tested on: FRK
FYN = tested on: FYN
GAK = tested on: GAK
GCN2(Kin.Dom.2,S808G) = tested on: T4, GCN2(Kin.Dom.2,S808G)
T4 construct: gene EIF2AK4

GRK1 = tested on: GRK1
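Also: KINOMEscan kinase panel screen.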

Row | SMILES | %Inh (ERK5) | %Inh (ERK8) | %Inh (ERN1) | %Inh (FAK) | %Inh (FER) | %Inh (FES) | %Inh (FGFR1) | %Inh (FGFR2) | %Inh (FGFR3) | %Inh (FGFR4) | %Inh (FGR) | %Inh (FLT1) | %Inh (FLT3-autoinhibited) | %Inh (FLT3) | %Inh (FLT4) | %Inh (FRK) | %Inh (FYN) | %Inh (GAK) | %Inh (GCN2(Kin.Dom.2,S808G)) | %Inh (GRK1)
1 | Cn1c(=O)c(F)c(Nc2ccc(I)cc2F)c2c(=O)n(OC[C@H](O)CO)cnc21 | 24% | 16% | 0% | 30% | 10% | 9% | 23% | 4% | 0% | 12% | 32% | 0% | 0% | 0% | 10% | 0% | 14% | 11% | 0% | 9%
2 | Nc1nc(-c2ccccc2F)c(-c2ccnc3ccccc23)s1 [GW560459] | 0% | 0% | 0% | 0% | 13% | 0% | 0% | 0% | 0% | 75% | 7% | 30% | 0% | 25% | 0% | 0% | 39% | 79% | 6% | 0%
3 | CCS(=O)(=O)c1ccc(OC)c(Nc2ncc(-c3ccc(F)cc3)o2)c1.Cl [GW591947] | 0% | 0% | 8% | 0% | 29% | 0% | 3% | 0% | 0% | 12% | 0% | 26% | 0% | 0% | 6% | 0% | 9% | 0% | 16% | 0%
4 | Cc1ccccc1COc1cc(-n2cnc3cc(Cl)ccc32)sc1C(N)=O [GW813349] | 0% | 9% | 0% | 5% | 0% | 2% | 12% | 3% | 0% | 0% | 9% | 5% | 3% | 8% | 10% | 0% | 0% | 1% | 0% | 13%
5 | CCC(=O)c1c(-c2ccccc2)c2cc(Cl)ccc2c(=O)n1Cc1cc(S(C)(=O)=O)n(CC(F)F)n1 | 0% | 6% | 0% | 0% | 0% | 0% | 0% | 4% | 0% | 0% | 0% | 0% | 0% | 0% | 0% | 0% | 0% | 0% | 0% | 12%
6 | O=C(NCc1cccs1)c1cc(C(=O)c2c(Cl)cccc2Cl)c[nH]1 [GW823670] | 0% | 0% | 0% | 91.3% | 1% | 0% | 0% | 0% | 0% | 0% | 7% | 2% | 0% | 2% | 2% | 0% | 0% | 0% | 8% | 0%
7 | Cc1ccc(-c2ccc3c(ccc4sc5c(c43)NC[C@@H](C)N=C5N(C)C)n2)cn1 | 2% | 8% | 0% | 0% | 1% | 0% | 0% | 0% | 0% | 0% | 1% | 1% | 0% | 0% | 0% | 0% | 0% | 0% | 0% | 0%
8 | Nc1ncnc2c1ncn2-c1ccc(Cl)cc1 [AH2635] | 0% | 0% | 0% | 0% | 26% | 0% | 0% | 0% | 8% | 0% | 18% | 39% | 1% | 46% | 9% | 0% | 12% | 7% | 0% | 0%
9 | Fc1cccc(CSc2nnc(-c3ccc4c(c3)CCO4)o2)c1 | 0% | 3% | 14% | 0% | 0% | 0% | 0% | 0% | 0% | 6% | 0% | 0% | 23% | 0% | 15% | 15% | 3% | 3% | 4% | 7%
10 | COc1cc(Nc2nccc(N3CCC(NC(=O)C(C)c4ccc(Cl)cc4)C3)n2)cc(OC)c1OC (stereo not shown) [GSK1379757] | 0% | 0% | 0% | 0% | 2% | 18% | 0% | 45% | 2% | 0% | 26% | 40% | 0% | 25% | 7% | 0% | 0% | 0% | 0% | 0%
11 | Nc1nc(N)c2nc(-c3ccccc3)[nH]c2n1 [SKF-12778] | 0% | 41% | 11% | 6% | 14% | 0% | 16% | 32% | 21% | 12% | 30% | 18% | 7% | 8% | 22% | 8% | 0% | 30% | 23% | 5%
12 | Nc1nccc2scc(-c3ccc4c(c3)CCN4C(=O)Cc3ccccc3)c12 [GSK2576924] | 10% | 0% | 15% | 0% | 16% | 0% | 0% | 0% | 27% | 7% | 22% | 22% | 3% | 0% | 21% | 0% | 33% | 0% | 0% | 4%
13 | Cc1nc(N(C)[C@H]2CN(C(=O)CC#N)CC[C@H]2C)c2cc[nH]c2n1 | 7% | 1% | 12% | 0% | 0% | 9% | 1% | 6% | 0% | 0% | 6% | 0% | 0% | 5% | 15% | 0% | 2% | 0% | 0% | 0%
14 | COc1cc(OC)cc(-c2cc3cnc(N)nc3nc2NC(=O)NC(C)(C)C)c1 | 2% | 29% | 0% | 0% | 0% | 0% | 97.8% | 96.7% | 96.3% | 54% | 0% | 38% | 0% | 0% | 73% | 0% | 1% | 0% | 3% | 13%
15 | Cc1nn2c(=O)cc(N3CCOCC3)nc2n1Cc1cccc(Cl)c1Cl [GSK2342769] | 0% | 18% | 0% | 0% | 14% | 6% | 1% | 30% | 15% | 5% | 24% | 27% | 9% | 0% | 34% | 0% | 0% | 1% | 3% | 3%
16 | Cc1nnc(-c2ccc(C)c(-c3ccc(C(=O)O)cc3)c2)o1 [GW608005] | 0% | 20% | 5% | 0% | 0% | 0% | 5% | 0% | 0% | 0% | 12% | 20% | 4% | 0% | 12% | 0% | 10% | 5% | 0% | 0%
17 | CCn1c(-c2nonc2N)nc2ccccc21 [SB-693162/GW549034] | 0% | 1% | 26% | 8% | 0% | 0% | 0% | 7% | 14% | 0% | 0% | 0% | 52% | 20% | 0% | 0% | 0% | 0% | 24% | 46%
18 | COC(=O)c1c(-c2ccccc2)c2cc(Br)ccc2c(=O)n1Cc1ccc(S(C)(=O)=O)cc1 | 8% | 0% | 23% | 6% | 0% | 20% | 0% | 10% | 2% | 0% | 13% | 0% | 0% | 9% | 1% | 1% | 0% | 9% | 0% | 0%
19 | COc1cccc(C2=C(N(C)c3ccccc3)C(=O)NC2=O)c1 [SB-334865] | 0% | 0% | 0% | 0% | 0% | 0% | 0% | 0% | 3% | 19% | 13% | 16% | 0% | 0% | 0% | 5% | 13% | 0% | 0% | 5%
20 | COc1ccc(-n2cnc3c(N)ncnc32)cc1 [SKF-97236] | 0% | 40% | 0% | 13% | 13% | 0% | 27% | 0% | 0% | 18% | 0% | 24% | 34% | 83% | 22% | 0% | 25% | 27% | 0% | 0%
